# The source made the active and inactive calls.
# Legend:
# [1] = tested on: PRMT1 (protein arginine N-methyltransferase 1); assay: PRMT1 binders on small-molecule microarrays, primary screen, biochemical, small-molecule microarray, 635 nm fluorescence (AID 1088); settings: small-molecule microarray binding, higher = more signal;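 further: binding of Prmt1 protein to compounds spotted on small-molecule microarray slides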
# [2] = yeast growth modulation, basal conditions, primary screen, YJM789 clinical isolate, OD600, 24 h (AID 1089);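 further: growth of clinical yeast isolate S. cerevisiae YJM 789 seeded 1000 cells per well; test concentration not given here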; settings: S. cerevisiae YJM789 growth, higher = more signal, called active from +8 up or from −8 down
# [3] = fission yeast growth modulation, primary screen, strain 972, OD600, 24 h, no modulator (AID 1090);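 further: basal condition with compound alone and no growth modifier present; test concentration not given here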; settings: S. pombe 972 growth, higher = more signal, called active from +8 up or from −8 down
# [4] = S. cerevisiae growth modulation with rapamycin, primary screen, strain BY4716, OD600, 96 h (AID 1091); settings: higher = more signal, called active from +8 up or from −8 down; further: test concentration not given here
# [5] = target: Torsin-1A-interacting protein 2 (Homo sapiens) (UniProt Q8NFQ8); assay: LULL1 binders on small-molecule microarray, primary screen, cell lysate, human LULL1 lysate, 635/667 nm fluorescence (AID 1092); settings: hLULL1 lysate binding, 635 nm fluorescence, higher = more signal;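 further: probe is lysate of COS7 cells overexpressing human LULL1; score merges per-feature 667 nm fluorescence with signal-to-noise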
# Sequence of Torsin-1A-interacting protein 2 (Homo sapiens) (Q8NFQ8 whole entry, looked up): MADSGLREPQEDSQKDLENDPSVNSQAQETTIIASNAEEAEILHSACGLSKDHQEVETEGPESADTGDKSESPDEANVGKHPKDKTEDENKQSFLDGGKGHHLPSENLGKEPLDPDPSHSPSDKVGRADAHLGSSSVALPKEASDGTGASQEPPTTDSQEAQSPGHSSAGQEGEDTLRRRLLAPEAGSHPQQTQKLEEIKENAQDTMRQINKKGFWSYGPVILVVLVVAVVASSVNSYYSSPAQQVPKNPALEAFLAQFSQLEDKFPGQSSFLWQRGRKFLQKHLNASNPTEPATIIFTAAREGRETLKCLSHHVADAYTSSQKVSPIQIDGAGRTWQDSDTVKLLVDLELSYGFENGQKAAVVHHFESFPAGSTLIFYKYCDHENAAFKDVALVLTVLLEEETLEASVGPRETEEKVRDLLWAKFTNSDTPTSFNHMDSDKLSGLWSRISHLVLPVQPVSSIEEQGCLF
# [6] = E. coli growth modulation, two-sided OD650, primary screen, E. coli filamentation project, strain DRC41, 24 h (AID 1093); settings: OD650, 24 h, higher = more signal, called active from +8 up or from −8 down;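 further: MC1000 strain lacking acrAB efflux and sulA so SOS filamentation is blocked; test concentration not given here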
# [7] = small-molecule microarray binders of probe aLefty2, primary screen, biochemical, biotinylated probe, 635/667 nm fluorescence (AID 1094); settings: higher = more signal;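 further: score merges spot fluorescence near 667 nm with spot signal-to-noise ratio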
# [8] = tested on: Noggin (protein binding on small-molecule microarray); assay: Noggin binders on small-molecule microarray, primary screen, biochemical, 635/667 nm fluorescence (AID 1095); settings: 635 nm fluorescence, higher = more signal;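 further: score merges 667 nm feature fluorescence with signal to noise over triplicate slides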
# [9] = target: Neurogenic locus notch homolog protein 3 (Homo sapiens) (UniProt Q9UM47); assay: NOTCH3 binders on small-molecule microarray, primary screen, biochemical, 635/667 nm fluorescence (AID 1096); settings: NOTCH3 binding, 635 nm fluorescence, higher = more signal
# Sequence of Neurogenic locus notch homolog protein 3 (Homo sapiens) (Q9UM47 whole entry, looked up): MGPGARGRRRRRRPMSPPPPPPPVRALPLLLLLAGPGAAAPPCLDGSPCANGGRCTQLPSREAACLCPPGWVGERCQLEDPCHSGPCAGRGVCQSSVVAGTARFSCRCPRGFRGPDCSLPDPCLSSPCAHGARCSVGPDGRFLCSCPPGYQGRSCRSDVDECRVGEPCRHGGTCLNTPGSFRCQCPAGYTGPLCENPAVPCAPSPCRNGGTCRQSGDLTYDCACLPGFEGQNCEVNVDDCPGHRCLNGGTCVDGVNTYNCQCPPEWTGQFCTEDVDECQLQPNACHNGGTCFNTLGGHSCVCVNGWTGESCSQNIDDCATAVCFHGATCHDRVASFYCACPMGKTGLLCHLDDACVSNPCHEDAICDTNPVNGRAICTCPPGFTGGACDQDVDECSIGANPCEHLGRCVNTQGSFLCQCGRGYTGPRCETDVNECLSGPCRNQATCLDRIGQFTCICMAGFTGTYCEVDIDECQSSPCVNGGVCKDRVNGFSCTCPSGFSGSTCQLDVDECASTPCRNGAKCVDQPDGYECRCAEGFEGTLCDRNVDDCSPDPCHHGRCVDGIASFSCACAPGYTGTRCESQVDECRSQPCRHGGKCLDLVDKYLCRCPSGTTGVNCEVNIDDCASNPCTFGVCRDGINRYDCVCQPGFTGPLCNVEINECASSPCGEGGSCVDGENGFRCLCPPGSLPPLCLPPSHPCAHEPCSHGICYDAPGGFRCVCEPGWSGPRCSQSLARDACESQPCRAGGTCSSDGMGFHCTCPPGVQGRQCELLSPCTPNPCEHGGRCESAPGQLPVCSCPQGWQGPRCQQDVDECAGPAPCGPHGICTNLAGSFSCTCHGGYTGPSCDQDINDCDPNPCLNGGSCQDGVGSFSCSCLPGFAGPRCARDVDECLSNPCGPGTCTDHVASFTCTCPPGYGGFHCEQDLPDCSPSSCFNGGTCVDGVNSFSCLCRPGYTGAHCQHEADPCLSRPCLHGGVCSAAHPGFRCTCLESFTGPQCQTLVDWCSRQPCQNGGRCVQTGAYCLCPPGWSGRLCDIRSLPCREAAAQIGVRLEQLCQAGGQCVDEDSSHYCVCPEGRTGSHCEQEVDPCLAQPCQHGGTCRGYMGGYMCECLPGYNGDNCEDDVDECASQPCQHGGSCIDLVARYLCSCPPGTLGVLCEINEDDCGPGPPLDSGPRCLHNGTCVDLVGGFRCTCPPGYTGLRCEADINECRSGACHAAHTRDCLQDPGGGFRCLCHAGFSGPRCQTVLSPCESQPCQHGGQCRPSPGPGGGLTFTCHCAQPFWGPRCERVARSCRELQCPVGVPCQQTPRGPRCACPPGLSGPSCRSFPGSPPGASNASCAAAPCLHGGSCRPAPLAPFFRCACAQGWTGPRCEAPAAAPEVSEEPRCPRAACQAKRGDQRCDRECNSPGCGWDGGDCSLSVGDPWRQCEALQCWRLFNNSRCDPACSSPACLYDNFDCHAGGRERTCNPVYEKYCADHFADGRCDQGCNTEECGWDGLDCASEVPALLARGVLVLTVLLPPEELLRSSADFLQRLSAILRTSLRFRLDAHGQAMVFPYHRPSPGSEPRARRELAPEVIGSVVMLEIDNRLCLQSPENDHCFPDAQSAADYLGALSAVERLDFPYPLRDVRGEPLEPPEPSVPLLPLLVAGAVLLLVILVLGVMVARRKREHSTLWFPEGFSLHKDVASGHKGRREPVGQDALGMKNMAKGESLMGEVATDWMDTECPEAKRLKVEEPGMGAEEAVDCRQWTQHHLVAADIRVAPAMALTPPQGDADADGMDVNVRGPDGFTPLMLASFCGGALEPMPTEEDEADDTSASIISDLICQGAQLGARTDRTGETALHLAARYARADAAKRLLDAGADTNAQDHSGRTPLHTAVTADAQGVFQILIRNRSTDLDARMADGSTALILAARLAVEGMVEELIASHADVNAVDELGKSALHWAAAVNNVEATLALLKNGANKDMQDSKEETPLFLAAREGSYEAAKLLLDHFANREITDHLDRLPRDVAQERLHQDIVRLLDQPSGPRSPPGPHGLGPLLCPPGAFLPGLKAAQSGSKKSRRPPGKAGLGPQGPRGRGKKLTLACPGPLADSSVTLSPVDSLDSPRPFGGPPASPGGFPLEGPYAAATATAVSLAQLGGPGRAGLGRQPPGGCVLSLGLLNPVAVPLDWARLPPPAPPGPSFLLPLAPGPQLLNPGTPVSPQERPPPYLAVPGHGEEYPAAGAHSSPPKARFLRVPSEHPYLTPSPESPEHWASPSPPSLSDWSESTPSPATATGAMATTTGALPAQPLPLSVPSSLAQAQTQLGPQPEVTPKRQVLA
# [10] = small-molecule microarray binders of probe aEGFR, primary screen, biochemical, biotinylated probe, 635/667 nm fluorescence (AID 1097); settings: higher = more signal;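 further: probe is a biotinylated anti-EGFR antibody binding compounds printed on slides; score combines fluorescence near 667 nm and signal to noise of each spot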
# [11] = tested on: Plasmodium falciparum Sir2 (PF13_0152, Sir2A); assay: pfSir2 binders on small-molecule microarrays, primary screen, biochemical, small-molecule microarray, 635 nm fluorescence (AID 1098); settings: small-molecule microarray binding, fluorescence 635 nm; higher = more signal;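 further: score merges spot fluorescence intensity with its signal-to-noise ratio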
# [12] = small-molecule microarray binders of probe aDKK1, primary screen, biochemical, biotinylated probe, 635/667 nm fluorescence (AID 1099); settings: higher = more signal;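 further: score merges 667nm spot fluorescence with signal to noise across triplicate slides; reference of the scale not given here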
# [13] = small-molecule microarray binders of probe aCHRDL2, primary screen, biochemical, biotinylated probe, 635/667 nm fluorescence (AID 1100); settings: higher = more signal
# [14] = splicing luciferase reporter signal modulators, primary screen, spliceosome inhibition project, cell-based, HEK293, splice +/- reporter (AID 1101); settings: luminescence, 24 h, higher = more signal, called active from +8 up or from −8 down;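 further: HEK293 cells carrying a splicing-competent luciferase reporter gene; test concentration not given here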
# [15] = target: Fibroblast growth factor 10 (Homo sapiens) (UniProt O15520); assay: FGF10 binders on small-molecule microarrays, primary screen, biochemical, small-molecule microarray, 635 nm fluorescence (AID 1102); settings: FGF10 binding, fluorescence 635 nm, higher = more signal
# Sequence of Fibroblast growth factor 10 (Homo sapiens) (O15520 whole entry, looked up): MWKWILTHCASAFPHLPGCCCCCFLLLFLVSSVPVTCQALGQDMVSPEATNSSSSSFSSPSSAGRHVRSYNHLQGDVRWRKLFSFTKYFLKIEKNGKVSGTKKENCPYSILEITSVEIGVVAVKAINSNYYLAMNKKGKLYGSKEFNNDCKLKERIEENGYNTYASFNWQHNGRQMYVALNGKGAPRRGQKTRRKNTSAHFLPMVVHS
# [16] = tested on: glycogen synthase kinase-3 (GSK3A per assay name; protocol says GSK3B); assay: GSK3 binders on small-molecule microarrays, primary screen, biochemical, small-molecule microarray, 635 nm fluorescence, GSK3A (AID 1103); settings: small-molecule microarray binding, fluorescence 635 nm; higher = more signal; further: the record names both GSK3A and GSK3B
# [17] = target: Epidermal growth factor receptor (Homo sapiens) (UniProt P00533); assay: EGFR binders on small-molecule microarrays, primary screen, biochemical, small-molecule microarray, 635 nm fluorescence (AID 1104); settings: EGFR binding, higher = more signal;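 further: score merges 667 nm emission intensity with spot signal to noise over triplicate slides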
# Sequence of Epidermal growth factor receptor (Homo sapiens) (P00533 whole entry, looked up): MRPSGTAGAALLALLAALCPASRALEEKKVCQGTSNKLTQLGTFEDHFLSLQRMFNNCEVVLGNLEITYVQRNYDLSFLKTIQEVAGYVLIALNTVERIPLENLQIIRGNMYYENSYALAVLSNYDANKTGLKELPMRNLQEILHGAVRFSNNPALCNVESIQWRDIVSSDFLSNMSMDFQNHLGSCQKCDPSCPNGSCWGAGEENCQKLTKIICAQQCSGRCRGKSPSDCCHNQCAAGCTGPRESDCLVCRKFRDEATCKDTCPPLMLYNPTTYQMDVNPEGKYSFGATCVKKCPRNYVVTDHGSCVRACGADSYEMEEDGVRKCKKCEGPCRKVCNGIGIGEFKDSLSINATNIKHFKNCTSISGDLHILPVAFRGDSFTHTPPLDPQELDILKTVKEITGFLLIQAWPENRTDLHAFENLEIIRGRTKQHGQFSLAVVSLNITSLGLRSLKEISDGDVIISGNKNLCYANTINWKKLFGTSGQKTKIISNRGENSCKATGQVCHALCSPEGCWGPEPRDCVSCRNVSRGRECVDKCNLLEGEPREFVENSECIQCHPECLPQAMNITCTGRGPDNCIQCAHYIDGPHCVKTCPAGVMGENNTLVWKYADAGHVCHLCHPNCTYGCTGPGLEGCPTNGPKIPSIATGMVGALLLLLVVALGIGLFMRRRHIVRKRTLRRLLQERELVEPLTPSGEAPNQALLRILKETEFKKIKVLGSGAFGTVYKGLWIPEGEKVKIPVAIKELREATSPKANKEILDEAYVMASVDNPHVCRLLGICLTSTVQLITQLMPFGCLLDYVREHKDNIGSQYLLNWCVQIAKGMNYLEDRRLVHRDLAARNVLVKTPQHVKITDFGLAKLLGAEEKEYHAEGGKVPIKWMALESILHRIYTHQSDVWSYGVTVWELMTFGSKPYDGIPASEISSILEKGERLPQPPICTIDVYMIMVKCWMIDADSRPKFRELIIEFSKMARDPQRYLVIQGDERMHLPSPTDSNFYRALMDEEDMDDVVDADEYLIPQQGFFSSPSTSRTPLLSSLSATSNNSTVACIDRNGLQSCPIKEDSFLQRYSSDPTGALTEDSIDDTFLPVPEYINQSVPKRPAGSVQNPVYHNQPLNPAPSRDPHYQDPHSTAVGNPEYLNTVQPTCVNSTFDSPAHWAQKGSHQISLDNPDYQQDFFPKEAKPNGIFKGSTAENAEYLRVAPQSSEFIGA
# [18] = target: Follistatin-related protein 3 (Homo sapiens) (UniProt O95633); assay: FSTL3 binders on small-molecule microarrays, primary screen, biochemical, small-molecule microarray, 635 nm fluorescence (AID 1105); settings: FSTL3 binding, higher = more signal;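 further: score merges emission near 667 nm and signal to noise per printed spot across three slides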
# Sequence of Follistatin-related protein 3 (Homo sapiens) (O95633 whole entry, looked up): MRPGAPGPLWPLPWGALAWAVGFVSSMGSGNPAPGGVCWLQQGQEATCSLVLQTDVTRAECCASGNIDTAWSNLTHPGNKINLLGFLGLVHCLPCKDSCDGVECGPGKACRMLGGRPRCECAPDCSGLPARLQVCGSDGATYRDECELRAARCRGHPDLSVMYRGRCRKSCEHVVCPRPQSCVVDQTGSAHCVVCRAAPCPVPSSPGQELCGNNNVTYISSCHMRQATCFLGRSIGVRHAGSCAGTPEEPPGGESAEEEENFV
# [19] = target: Dickkopf-related protein 1 (Homo sapiens) (UniProt O94907); assay: DKK1 binders on small-molecule microarrays, primary screen, biochemical, small-molecule microarray, 635 nm fluorescence scan (AID 1106); settings: DKK1 binding, higher = more signal;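 further: score merges emission near 667 nm with signal to noise over three replicate slides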
# Sequence of Dickkopf-related protein 1 (Homo sapiens) (O94907 whole entry, looked up): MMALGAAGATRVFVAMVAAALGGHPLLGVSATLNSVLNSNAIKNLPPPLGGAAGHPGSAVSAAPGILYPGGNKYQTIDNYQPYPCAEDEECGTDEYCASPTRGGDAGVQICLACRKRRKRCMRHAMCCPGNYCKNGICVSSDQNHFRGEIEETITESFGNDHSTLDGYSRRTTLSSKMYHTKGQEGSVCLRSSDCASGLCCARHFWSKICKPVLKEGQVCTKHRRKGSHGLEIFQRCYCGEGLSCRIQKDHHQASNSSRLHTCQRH
# [20] = tested on: Inhibin beta A chain (activin A); assay: INHBA (activin A) binders on microarrays, primary screen, biochemical, small-molecule microarray, 635 nm fluorescence scan (AID 1107); settings: small-molecule microarray binding, higher = more signal;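 further: mouse activin A protein probed at 4.33 µg/mL on printed slides; score merges bound-protein fluorescence near 667 nm with spot signal-to-noise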
Structure (SMILES),composite z-score [1],z-score [2],z-score [3],z-score [4],composite z-score [5],z-score [6],composite z-score [7],composite z-score [8],composite z-score [9],composite z-score [10],composite z-score [11],composite z-score [12],composite z-score [13],z-score [14],composite z-score [15],composite z-score [16],composite z-score [17],composite z-score [18],composite z-score [19],composite z-score [20]
CC(C)C[C@@H]1NC(=O)[C@@H]2C[C@H](C(=O)NCCCCCN)[C@H](c3ccc(O)cc3)N2C1=O,1.57,0.563 (inactive),0.32 (inactive),0.965 (inactive),2.57,-0.687 (inactive),-0.109,1.47,0.894,-0.0078,0.311,0.283,0.403,0.103 (inactive),0.843,1.31,0.0233,1.26,0.93,0.585
CC(C)C(=C=CC[C@H](O)c1ccc(OCCO)cc1)C[C@H](O)c1ccccn1,1.52,0.758 (inactive),-1.29 (inactive),-0.132 (inactive),1.18,0.714 (inactive),-0.142,1.28,0.481,-0.146,0.471,-0.0813,-0.233,-0.544 (inactive),0.275,0.372,-0.511,-0.11,-0.478,-0.262
COCC1=C2[C@@H](CCc3ccccc3)OB(O)C[C@@H]2[C@@H]2C(=O)C=CC(=O)[C@@H]2C1,1.57,0.506 (inactive),-2.86 (inactive),-0.288 (inactive),1.32,-0.224 (inactive),-0.143,0.883,1.12,-0.106,0.367,-0.0473,-0.0343,1.2 (inactive),0.378,0.679,0.149,0.647,0.489,0.27
Cc1ccc(S[C@]2(C(=O)NCC(F)(F)F)CC(=O)N(Cc3ccccc3C(F)(F)F)[C@@H]2c2ccc(CO)cc2I)cc1,-0.987,-1.54 (inactive),-2.79 (inactive),1.65 (inactive),0.779,0.625 (inactive),-0.072,-0.859,-1.45,-0.254,1.46,-0.255,0.956,-0.0164 (inactive),-1.34,-1.49,-1.96,-1.28,-1.7,0.283
COc1cc2c(cc1OC)CN(C(=O)[C@@H]1[C@H]3C(=O)O[C@H](c4ccccc4)[C@H](c4ccccc4)N3[C@H](c3ccc(OCCO)cc3)[C@@]13C(=O)Nc1ccccc13)CC2,1.54,3.17 (inactive),1.16 (inactive),5.44 (inactive),3,0.761 (inactive),-0.126,1.32,1.15,0.134,1.41,0.0269,0.0159,0.576 (inactive),1.4,1.17,0.399,1.07,0.343,0.508
CCC[C@@H]1C[C@@]1(CCC)[C@@H](NC(=O)OCc1ccccc1)c1ccc(-c2ccccc2)cc1,-0.936,-0.979 (inactive),-15.5 (active),-0.0091 (inactive),0.543,0.0945 (inactive),0.239,-0.0553,-0.621,-0.186,-1.27,-0.163,0.565,-3.43 (inactive),-0.933,-1.74,-1.1,-0.644,-0.496,1.47
CC(c1ccccc1)C(O)C1C=CC2C(=O)N(c3ccccc3)C(=O)C2N1Nc1ccc([N+](=O)[O-])cc1 (stereo not given),1.07,0.197 (inactive),1.58 (inactive),1.78 (inactive),3.55,0.1 (inactive),0.0249,0.361,1.09,-0.027,1.38,0.831,0.862,-0.43 (inactive),0.781,1.3,0.424,1.23,-0.405,0.854
[N-]=[N+]=Nc1ccccc1[C@@H]1OC(c2ccc(OCCCO)cc2)=N[C@]1(Cc1ccccc1)C(=O)NCC(O)CO (stereo not given in full),1.55,-0.281 (inactive),-1.4 (inactive),1.32 (inactive),2.65,1.05 (inactive),0.589,0.244,0.0643,0.206,1.08,1.33,1.4,-1.37 (inactive),0.915,-0.216,-0.433,0.18,-0.647,1.09
C=C(C(=O)CC[C@@H](OC(C)=O)c1ccc(CO)o1)C(C)C,1.2,-2.4 (inactive),-0.357 (inactive),-0.561 (inactive),0.288,0.331 (inactive),-0.186,1.28,0.982,-0.15,-0.78,-0.418,-0.298,0.993 (inactive),0.826,0.482,-0.289,1.39,0.536,1.41
CC(C)[Si](C#C[Si](C(C)C)(C(C)C)C(C)C)(O[C@H](C)c1cn([C@H](CO)Cc2ccccc2)nn1)C(C)C,0.857,-0.653 (inactive),-0.644 (inactive),-0.356 (inactive),1.76,1.51 (inactive),-0.0961,-0.0066,0.407,-0.133,0.107,-0.229,-0.316,-0.0126 (inactive),0.0848,0.229,0.0255,-0.0447,0.377,0.201
CCOC(=O)C1=CC[C@@H](c2ccc(OCc3ccccc3)c(OC)c2)N(S(=O)(=O)c2ccc(C)cc2)[C@H]1c1ccc(SC)cc1,1.1,-0.448 (inactive),0.236 (inactive),1.94 (inactive),3.21,-0.628 (inactive),0.347,0.257,1.12,0.206,1.26,0.842,1.04,0.236 (inactive),1.1,0.587,0.838,1.12,0.174,0.994
